Key:
[1] = tested on: Human papillomavirus type 1a protein E7 (residues 44-93); assay: small molecules binding HPV E7 44-93 – biochemical, small-molecule microarray, residues 44-93, 635 nm fluorescence, primary screen (AID 1108); conditions: fluorescence 635 nm, higher = more signal;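 also: E7 fragment applied at 1 µg/mL in TBST for 1 h at 4 C; score combines spot fluorescence with its signal to noise ratio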
[2] = hepatitis C replication reporter changes, two-sided – Huh7 cells, luciferase reporter, HCV replication inhibitor project, primary screen (AID 1109); conditions: Huh7 HCV replicon luciferase reporter, 48 h; higher = more signal;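 also: huh7 hepatoma cells harbouring a luciferase neomycin HCV replicon reporter; luciferase luminescence as measure of HCV replicon replication; test concentration not given here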
[3] = molecular target: Left-right determination factor 2 (Homo sapiens) (UniProt O00292); assay: small molecules binding LEFTY2 protein – biochemical, small-molecule microarray, 635 nm fluorescence scan, primary screen (AID 1110); conditions: higher = more signal
[4] = molecular target: Calmodulin-1 (Homo sapiens) (UniProt P0DP23); assay: small molecules binding calmodulin-1 with EGTA – biochemical, small-molecule microarray, Cy5-labelled CALM1, profiling panel (AID 1111); conditions: Cy5-CALM1 binding fluorescence, higher = more signal;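 also: labelled calmodulin applied in Tris saline Tween buffer holding calcium plus EGTA and DTT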
[5] = molecular target: Calmodulin-1 (Homo sapiens) (UniProt P0DP23); assay: small molecules binding Ca-loaded calmodulin-1 – biochemical, small-molecule microarray, Cy5-labelled CALM1, plus calcium, artefact control for SMM control-protein annotation, profiling panel (AID 1112); conditions: Cy5-CALM1 binding fluorescence, higher = more signal;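 also: score merges spot fluorescence with signal to noise from triplicate slides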
[6] = probe aWnt5a binding to arrayed compounds – biochemical, biotinylated probe, 635/667 nm fluorescence, primary screen (AID 1113); conditions: small-molecule microarray, higher = more signal;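 also: score merges 667 nm fluorescence intensity with signal-to-noise per printed feature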
[7] = probe aShh binding to arrayed compounds – biochemical, biotinylated probe, 635/667 nm fluorescence, primary screen (AID 1114); conditions: small-molecule microarray, higher = more signal;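 also: probe is biotin-labelled aShh protein from a stem cell growth factor screen; measures binding of labelled protein to compounds printed on the slide; score merges feature fluorescence at 667 nm with signal-to-noise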
[8] = probe aNog binding to arrayed compounds – biochemical, biotinylated probe, 635/667 nm fluorescence, primary screen (AID 1115); conditions: small-molecule microarray, higher = more signal;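 also: probe is biotinylated aNog protein used at 0.15 µg/mL for 1 h at 4 C; z-score combines 667 nm fluorescence of each spot with its signal to noise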
[9] = molecular target: Torsin-1A-interacting protein 1 (Homo sapiens) (UniProt Q5JTV8); assay: compound microarray binding of lysate hLAP1 – cell lysate, small-molecule microarray, COS7 lysate, 635/667 nm fluorescence, primary screen (AID 1116); conditions: 635 nm fluorescence, higher = more signal
[10] = molecular target: Alpha-bungarotoxin (Bungarus multicinctus) (UniProt P60615); assay: compounds binding labelled alpha-BTX control protein – biochemical, small-molecule microarray, Alexa647 label, 635/667 nm fluorescence, artefact control for SMM control protein annotation, profiling panel (AID 1117); conditions: alpha-BTX-A647 binding fluorescence, higher = more signal
Sequence of Alpha-bungarotoxin (Bungarus multicinctus) (P60615 whole entry, looked up): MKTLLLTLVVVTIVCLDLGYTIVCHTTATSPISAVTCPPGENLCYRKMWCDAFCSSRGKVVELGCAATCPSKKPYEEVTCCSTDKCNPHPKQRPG

Sequence of Torsin-1A-interacting protein 1 (Homo sapiens) (Q5JTV8 whole entry, looked up): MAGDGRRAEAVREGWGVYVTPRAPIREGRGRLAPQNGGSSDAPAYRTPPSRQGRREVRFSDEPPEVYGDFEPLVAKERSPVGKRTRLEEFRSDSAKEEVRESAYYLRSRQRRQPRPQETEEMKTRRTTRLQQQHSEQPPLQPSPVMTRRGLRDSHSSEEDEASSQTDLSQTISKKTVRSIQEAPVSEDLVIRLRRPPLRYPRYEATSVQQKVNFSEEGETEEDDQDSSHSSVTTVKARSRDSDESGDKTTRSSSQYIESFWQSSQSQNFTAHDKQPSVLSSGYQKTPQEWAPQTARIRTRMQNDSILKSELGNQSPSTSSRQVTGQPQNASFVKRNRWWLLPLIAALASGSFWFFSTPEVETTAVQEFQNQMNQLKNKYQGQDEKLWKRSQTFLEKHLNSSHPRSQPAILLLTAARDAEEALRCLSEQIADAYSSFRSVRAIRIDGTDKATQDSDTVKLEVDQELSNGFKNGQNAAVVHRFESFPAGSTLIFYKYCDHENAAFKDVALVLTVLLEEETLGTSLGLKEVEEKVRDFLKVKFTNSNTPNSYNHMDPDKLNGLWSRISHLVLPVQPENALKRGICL
Sequence of Left-right determination factor 2 (Homo sapiens) (O00292 whole entry, looked up): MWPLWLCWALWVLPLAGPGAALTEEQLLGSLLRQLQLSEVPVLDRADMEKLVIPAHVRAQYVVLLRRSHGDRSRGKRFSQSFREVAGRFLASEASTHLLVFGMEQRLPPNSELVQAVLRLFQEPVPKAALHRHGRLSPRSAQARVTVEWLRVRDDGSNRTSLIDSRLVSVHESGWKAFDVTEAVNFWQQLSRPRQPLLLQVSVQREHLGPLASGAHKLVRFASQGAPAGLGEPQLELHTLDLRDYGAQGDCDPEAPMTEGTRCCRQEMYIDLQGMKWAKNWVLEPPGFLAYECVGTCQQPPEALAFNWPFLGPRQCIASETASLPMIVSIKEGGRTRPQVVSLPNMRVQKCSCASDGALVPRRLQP

Row | SMILES | composite z-score [1] | z-score [2] | composite z-score [3] | composite z-score [4] | composite z-score [5] | composite z-score [6] | composite z-score [7] | composite z-score [8] | composite z-score [9] | composite z-score [10]
1 | O=C1O[C@H](c2ccccc2)[C@H](c2ccccc2)N2[C@H]1[C@@H](C(=O)O)[C@]1(C(=O)Nc3ccc(C#CCCO)cc31)[C@H]2c1ccc(OCCO)cc1 | 1.12 | -0.534 | 0.453 | 1.05 | 0.532 | -0.0472 | -0.0769 | 0.133 | 1.65 | 2.47
2 | NC(=O)N1C(=O)C2C(C1=O)C1C=C(CCCO)C2C(c2ccc(CN3CCCC3)cc2)N1Cc1cc2c(cc1Br)OCO2 (stereo not given) | -1.36 | -1.51 | 0.943 | -0.666 | -0.361 | -0.128 | 0.0796 | -0.252 | 0.187 | -0.493
3 | C=CCC(OC(C)=O)[C@@H]1[C@@H](N(Cc2cccc3ccccc23)C(=O)c2ccc(-c3ccccc3)cc2)c2cc(OCCCO)ccc2N1C(=O)Cc1ccc2ccccc2c1 (stereo not given in full) | -0.515 | -0.105 | -0.181 | 0.858 | 0.912 | 0.0399 | 0.0278 | -0.0773 | 0.438 | 0.106
4 | COC(=O)C(CC#Cc1ccc2c(c1)[C@]1(C(=O)N2)[C@H](c2ccc(OCCO)cc2)N2[C@H](c3ccccc3)[C@H](c3ccccc3)OC(=O)[C@H]2[C@@H]1C(=O)N1CCCCCCC1)C(=O)OC | 1.32 | -0.851 | 1.62 | 2.73 | 1.29 | 1.25 | 2.81 | 2.33 | 4.91 | 2.62
5 | O=C(NCc1ccccc1)[C@@H]1c2ccccc2C(=O)N(Cc2cc(C(F)(F)F)cc(C(F)(F)F)c2)[C@H]1c1ccc(CO)cc1 | 1.38 | 0.0626 | 0.446 | 0.288 | -0.823 | 0.0257 | -0.0011 | -0.213 | 0.517 | 0.556
6 | COC(=O)[C@@]1(Cc2ccc(OC)cc2)[C@H]2c3cc(C(=O)N4CCCC4)n(Cc4ccc(C(F)(F)F)nc4)c3C[C@H]2CN1C(=O)c1ccccc1 | 0.381 | -2.25 | -0.412 | 0.0624 | -0.954 | 0.037 | -0.153 | 0.374 | 0.476 | -0.075
7 | CC(C)C[C@@H]1NC(=O)[C@@]23C(=O)N[C@@H](Cc4ccccc4)C2[C@H](C)[C@@]2(C)O[C@H]2C3/C=C/C/C=C\CNC(=O)CNC1=O (stereo not given in full) | 0.346 | 0.349 | 0.259 | -0.535 | -0.963 | -0.0478 | -0.138 | -0.125 | 0.189 | 0.49
8 | O=C(NCc1ccc(F)cc1)[C@H]1C[C@H]2C(=O)N3CCC[C@H]3C(=O)N2[C@H]1c1ccc(O)cc1 | -0.512 | 0.85 | 0.124 | -0.178 | -0.386 | -0.176 | -0.366 | -0.344 | 0.424 | -0.374
9 | CCOC(=O)C1=CC[C@@H](c2ccc(OC)cc2)N(S(=O)(=O)c2ccc(C)cc2)[C@H]1c1ccc(C)cc1 | 1.33 | -0.12 | -0.0746 | 0.783 | 0.894 | 0.0509 | 0.216 | -0.201 | 0.467 | 0.611
10 | C=C(CCCC)/C(=C/C[C@@H](OC(C)=O)c1ccc(CO)o1)c1cnc2ccccc2c1 | 1.42 | -0.756 | 0.735 | 0.626 | -0.764 | -0.0704 | 0.147 | -0.0719 | 1.69 | 1.15
11 | O=C1C=C(c2ccccc2)C(=O)C2=C1CC([C@H]1Oc3ccccc3S(=O)(=O)N3CCC[C@@H]13)=CC2 | 0.529 | -3.98 | 0.0208 | 0.042 | -0.207 | -0.124 | -0.304 | -0.172 | 0.0279 | 0.0221
12 | CN1C(=O)C2C(C3CC3)C=C3CN(Cc4cccc(Cl)c4)[C@@H]([C@@H](O)Cc4ccccc4)C3C2C1=O (stereo not given in full) | 1.36 | -1.6 | 0.526 | 0.283 | -0.469 | -0.244 | -0.462 | -0.332 | 0.648 | 1.04
13 | CCCC#C[Si](O[C@H](CC)c1cn(Cc2ccccc2)nn1)(C(C)C)C(C)C | 1.29 | -0.283 | 0.631 | -0.0722 | -0.337 | 0.0799 | -0.153 | -0.234 | 0.927 | 1.11
14 | C=CCN1C(=O)[C@@]2(O[C@@H](CCn3cc([C@H](O)c4ccccc4)nn3)[C@H]([Si](C)(C)c3ccc(OC)cc3)[C@H]2C)c2cc(N3C(=O)c4cccc5cccc3c45)ccc21 | -0.18 | -3.74 | -0.898 | 0.178 | 0.872 | -0.178 | -0.138 | 0.205 | -0.236 | -0.0541
15 | [N-]=[N+]=NCc1ccccc1[C@@H]1OC(c2ccc(OCCCO)cc2)=N[C@]1(Cc1ccccc1N=[N+]=[N-])C(=O)NCC(O)CO (stereo not given in full) | 1.18 | -1.41 | -0.262 | 2.58 | 1.23 | 0.61 | 0.0048 | 2.34 | 2.74 | 0.895
16 | COCCOC(=O)N1C(=O)[C@@]2(c3cc(C#CCC(C(=O)OC)C(=O)OC)ccc31)[C@H](C(N)=O)[C@H]1C(=O)O[C@H](c3ccccc3)[C@H](c3ccccc3)N1[C@@H]2c1ccc(O)cc1 | 1.42 | -2.77 | 0.713 | 1.01 | 0.0194 | 0.0179 | 0.0328 | -0.543 | 1.08 | 1.61
17 | C=C(COC)C(=O)CC[C@@H](OC(C)=O)c1ccccc1OCCO | 0.0358 | -2.72 | 0.325 | -0.85 | -0.976 | -0.175 | -0.0626 | 0.493 | 1.28 | 0.0746
18 | [N-]=[N+]=Nc1ccccc1[C@@H]1OC(c2ccc(OCCCO)cc2)=N[C@]1(Cc1ccccc1)C(=O)NCCN1CCOCC1 | 1.5 | -2.41 | -0.429 | -0.0408 | 0.741 | 0.0044 | 0.185 | 0.996 | 1.52 | 1.23
19 | CCCCCC1=C2CNC(CC(C)C)(C(=O)OC)C=C2C(C)C1=O (stereo not given) | 1.2 | -0.897 | -0.869 | 1.64 | 1.22 | -0.0165 | 1.16 | 0.154 | 0.932 | 0.195
20 | COC(=O)[C@@]1(Cc2ccccc2)[C@H]2c3cc(C(=O)N4CCCC4)n(Cc4ccc(OC)c(OC)c4)c3C[C@H]2CN1C(=O)c1ccccc1 | 1.44 | -2.27 | -0.737 | 1.39 | 0.852 | 0.421 | 0.853 | 1.85 | 1.38 | 0.315
21 | COCCOC(=O)N1C(=O)[C@@]2(c3cc(C#CCNC(N)=O)ccc31)[C@H](C(=O)Nc1nc3ccccc3s1)[C@H]1C(=O)O[C@H](c3ccccc3)[C@H](c3ccccc3)N1[C@@H]2c1ccccc1OCCO | 0.629 | -1.22 | 0.685 | 0.567 | 0.132 | -0.0405 | 0.142 | 0.355 | 1.05 | 0.771
22 | [N-]=[N+]=Nc1ccccc1C[C@@]1(C(=O)NCC(O)CO)N=C(c2ccc(OCCCO)cc2)O[C@@H]1c1ccccc1 (stereo not given in full) | 0.355 | -0.688 | -1.28 | 0.754 | 0.0985 | 0.0431 | 0.151 | 0.0308 | 1.48 | -0.422
23 | O=C(NCCN1CCOCC1)[C@@H]1c2ccccc2C(=O)N(Cc2ccccc2C(F)(F)F)[C@H]1c1ccc(CO)cc1 | 1.01 | -0.513 | -1.45 | -0.804 | -0.56 | -0.145 | -0.73 | 0.0703 | -0.851 | -0.755
24 | C=CCN1Cc2ccccc2[C@H]2OC(c3ccc(OCCCO)cc3)=N[C@@]2(CCS(=O)(=O)c2ccccc2)C1=O | 1.26 | -1.56 | 0.62 | 1.64 | 0.472 | 0.0704 | -0.0056 | -0.0831 | 1.49 | 1.21
25 | C=C(CCCC)/C(=C/C[C@H](OC(=O)c1ccncc1)c1ccc(OCCO)cc1)c1cnc2ccccc2c1 | -0.38 | -2.25 | 0.437 | 0.679 | -0.159 | -0.129 | -0.0146 | -0.125 | 0.49 | 2.52
26 | C=CCOC(=O)[C@@H]1[C@H]2C(=O)O[C@H](c3ccccc3)[C@H](c3ccccc3)N2[C@H](c2ccc(OCCOC(=O)[C@H]3C[C@H]4C(=O)N5CCC[C@H]5C(=O)N4[C@H]3c3cccc(OCCO)c3)cc2)[C@@]12C(=O)Nc1ccc(I)cc12 | 0.195 | -0.898 | 1.19 | -0.0165 | 0.0231 | -0.0566 | 0.138 | 0.373 | 1.09 | 0.659

Source: PubChem BioAssay
